{
  "source": "the supplement of paper PMC6555819",
  "data": [
    {"tested_on": "VDR:RXRa (NR concentration 270 nM, RXRa partner concentration 90 nM)", "assay": "PBM binding z-score (relative to random genomic background probes); higher = stronger binding; sequences stand for … in GC…GCGATTGACAGCGTAGAATGAAGG", "protocol": "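Protein-binding microarray (Agilent 4x180K custom design, double-stranded 60-nt probes: 5' GC cap, 34-nt variable region, 24-nt constant primer region; full probe sequence given). Purified or IVT nuclear receptor:RXRα heterodimers (3:1 NR:RXRα, mostly 270:90 nM) or homodimers were incubated for 1 h in PBS with 2% milk and no ligand, then detected with Alexa488 antibodies. Fluorescence from o1-orientation probes (~5 replicates averaged) was converted to z-scores against 500 random hg19 background probes. Variable regions are seed direct-repeat (DR0–DR5) sites, all their single-nucleotide variants and half-site ablations.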", "values": [
      {"sequence": "CAAACTAGGTCACCGGAAGGTCAAAGTGCGCATG", "PBM binding z-score": 6.18},
      {"sequence": "TCTTATAGATCAGCAGGTTAAGAAAGCTGGCCAA", "PBM binding z-score": 0.455},
      {"sequence": "AGTCAAAGTTTAGGACGAGGTAACGTAAAGCACG", "PBM binding z-score": 0.00949},
      {"sequence": "TCTATTAGTTGAAGGACAACCGACGAGTCCGTTT", "PBM binding z-score": 1.23},
      {"sequence": "TCGAGTAGGTTACGGGCATTCAGAATGGCGTCGA", "PBM binding z-score": -0.46},
      {"sequence": "AGAACAAGGGCAATGAGTTGATAGCACGGGTGGC", "PBM binding z-score": 4.7},
      {"sequence": "TAGCCGAGGTCATGGGCCAGTATACCACGCGAAC", "PBM binding z-score": 5.46},
      {"sequence": "ACAGACACGTGAGTGAAGGTAACTCAGCTGGACG", "PBM binding z-score": -0.481},
      {"sequence": "CCGACTGGGCCATCAGGTCATTGATATCAACGTT", "PBM binding z-score": 1.63},
      {"sequence": "ACTCAAAGTTCACTAGGTAACGTAAGATTCAGCT", "PBM binding z-score": 4.17},
      {"sequence": "TTCCCAAGGTGAAAGGTCGTTGATGCACGCCTTG", "PBM binding z-score": 3.35},
      {"sequence": "CCCTACGGGTCACTCCAGGTTATAGCATCGGAGT", "PBM binding z-score": 4.12},
      {"sequence": "CGTCCAAGGTCAGAGACGTCAGTGAATGCCGAGT", "PBM binding z-score": 2.76},
      {"sequence": "CCGACTGGGGCAGAAAGGTTACCAGACCATCCGG", "PBM binding z-score": 0.696},
      {"sequence": "CAGACTGGGGCAGAAAGGTTACCATACCATCCGG", "PBM binding z-score": 1.44},
      {"sequence": "AGTCAAAGTTCAGGACGAGGCAACGTAAAGCACG", "PBM binding z-score": 1.93},
      {"sequence": "GCGACTGGGGCAAAGCAGGTTACCTTAAGGTTGG", "PBM binding z-score": 0.0193},
      {"sequence": "GATACAGGGTCAAGGCCATAGTACGCGTATTGAT", "PBM binding z-score": 4.21},
      {"sequence": "TAGCCTAGGTCATGAGGGCCAGTATAGTGTCGGC", "PBM binding z-score": 3.51},
      {"sequence": "CCAACTAGGTCAAGAGGTCAAAGTCCGCTTCCCG", "PBM binding z-score": 6.1},
      {"sequence": "CCTTATGGGTCACGAGGTTATAGCACGACGAGCG", "PBM binding z-score": 4.4},
      {"sequence": "GCTTACGGGTCAAAGGTTATATCATGAATAGAAT", "PBM binding z-score": 5.71},
      {"sequence": "CGAAATAGGTCAGAACAGGACAGTGAAGGATGAT", "PBM binding z-score": 1.71},
      {"sequence": "TAGCCTAGGTCATTGGGCCAGTACAGTACGCATC", "PBM binding z-score": 2.19},
      {"sequence": "CCGACTGGGGCGGAAAGGTTACCATACCATCCGG", "PBM binding z-score": 1.02},
      {"sequence": "CCGAGTAGGTTGTGGGGCATTCAGGCAACGGTGA", "PBM binding z-score": -0.367},
      {"sequence": "CCTACTGGCCCACGAAAGGTCATTGATTCAGTGA", "PBM binding z-score": 3.74},
      {"sequence": "ATCTCTAGGTAAAAGTTCAGTGGATCCCGAGGAT", "PBM binding z-score": 1.21},
      {"sequence": "GGAACGAGGGCATTCGACTTGATAGCATGGCGAT", "PBM binding z-score": 1.35},
      {"sequence": "ACAATGAGGTTATTAAGATCAGGGAATTGCGGTC", "PBM binding z-score": 2.56},
      {"sequence": "ATCTCTAGGTAACAAGTTCAGTAAAAGAGAGGAC", "PBM binding z-score": 1.96},
      {"sequence": "ATATGTAGGTTACATCCGGGTCATTAAGGCTATG", "PBM binding z-score": 4.54},
      {"sequence": "CCGACTGGGGCATAAGGTAACCATAAGCCAGCCC", "PBM binding z-score": -0.407},
      {"sequence": "GATACAGTGTCAGCTAGAGGCCAGAGTATGGAAA", "PBM binding z-score": -0.468},
      {"sequence": "CCTACTGGGCCAAAGGTCATTGATTCCAATGCTC", "PBM binding z-score": 4.75},
      {"sequence": "AGAATGAGGTTATTAGGATCAGGGAATTGCGGTC", "PBM binding z-score": 2.7},
      {"sequence": "CAAACTAGGTCGCAGAGGTCAAAGTCCGTGCGTA", "PBM binding z-score": 7.14},
      {"sequence": "CCTCGGGGGACAACAGGAGGTCAGAGCTGCCAGA", "PBM binding z-score": 2.71},
      {"sequence": "CGTCCAAGTTCAAGGTAACGTAACAGAAAGCAGC", "PBM binding z-score": 2.45},
      {"sequence": "TTACCAAAGTGAAGGTCGTTGATCCCTCTGTAGA", "PBM binding z-score": 0.954}
    ]}
  ]
}
